The source of these data is PubChem BioAssay (NCATS).

A short description of assay [1]: Primary qHTS for Huh7 cytotoxicity: counterscreen for inhibitors of MERS-S pseudotyped particle cell entry (AID 1479147). Particulars: outcome: dose series up to 57.1 µM unless noted.
Assay [2] can be described thus: Confirmatory qHTS to identify inhibitors of SARS-CoV-2 cell entry (AID 1645844). Also: potency is read from the fitted curve at half-maximal effect; nearly all actives have a fitted effect of over 45% in size. The procedure, abridged:
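HEK293-ACE2 cells (Expi293F stably expressing human ACE2) were pretreated with compounds for 1 hr at 37C, then infected with MLV-based particles carrying Wuhan-Hu-1 spike (C-terminal 19-aa truncation). Luciferase luminescence read after 48 hr; normalized to spike PP (100%) and bald PP (0%).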
(In general: Quantitative high-throughput screening tests each substance at several concentrations.)

Assay [3] is described as follows: Cytotoxicity counterscreen for inhibitors of SARS-CoV-2 cell entry (AID 1645845). Also: nearly all actives have a fitted effect of over 50% in size. Also: potency is read from the fitted curve at half-maximal effect. To be noted: outcome: dose series up to 57.1 µM unless noted. The procedure, abridged: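 Expi293F/hACE2 cells seeded overnight; cpd pin-transferred in DMSO, 1 h preincubation, + media, 48 h 37 C 5% CO2; ATPLite 1step luminescence; normalized to cells and no cells.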
A short description of assay [4]: Primary qHTS to identify inhibitors of SARS-CoV-2 cell entry (AID 1645846). Also: nearly all actives have a fitted effect of over 45% in size. Also: potency is read from the fitted curve at half-maximal effect. To be noted: SARS-CoV-2 pseudovirus cell entry assay, luminescence; activity change, negative = inhibition: at 57.1 µM (top of the series) unless noted. The procedure, abridged:
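HEK293 cells stably expressing human ACE2, pre-treated 1 h with compound, then infected with MLV particles pseudotyped with Wuhan-Hu-1 spike (C-terminal 19-aa truncation). Luciferase luminescence after 48 h at 37 °C, normalised to spike PP and bald PP.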

Assay [5] can be described thus: VSVG counterscreen qHTS to identify inhibitors of SARS-CoV-2 cell entry (AID 1645847). Also: nearly all actives have a fitted effect of over 65% in size. Also: potency is read from the fitted curve at half-maximal effect. As to activity change, negative = inhibition: % is scaled to controls: 0 for no effect and ±100 for the full control effect. The procedure, abridged:
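HEK293-ACE2 cells (Expi293F, human ACE2) pretreated 1 h with compound, then infected with MLV-based VSV-G pseudotyped particles for 48 h at 37 C; luciferase luminescence normalized to VSV-G PP and bald PP wells.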

Assay [6] is described as follows: Primary qHTS for Vero E6 cytotoxicity: counterscreen for inhibitors of SARS-S pseudo-typed particle cell entry (AID 1479150). Also: potency is read from the fitted curve at half-maximal effect. Particulars: outcome: dose series up to 57.1 µM unless noted.
For assay [7], the target named is Glutathione peroxidase 1 (Homo sapiens) (UniProt P07203). The assay can be described thus: Primary qHTS Assay for Inhibitors of Recombinant Selenoprotein Glutathione Peroxidase 1 (GPX1) (AID 1845191; active = well fitted curve in the direction sought with a large enough effect; an effect the other way counts as inactive or inconclusive; also: % is scaled to controls: 0 for no effect and ±100 for the full control effect; nearly all actives have a fitted effect of over 65% in size). The method in brief:
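Recombinant GPX1 (10 nM final) was preincubated with compound for 30 min at room temperature, then reacted with 1 mM GSH, 0.5 mM CHP, 0.5 mM NADPH and 100 nM glutathione reductase; NADPH fluorescence (340/450 nm) was read at 0 and 15 min.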

Assay [8] can be described thus: Primary qHTS for inhibitors of MERS-S pseudo-typed particle cell entry (AID 1479149). Also: nearly all actives have a fitted effect of over 60% in size. Also: potency is read from the fitted curve at half-maximal effect. As to activity change, negative = inhibition: % is scaled to controls: 0 for no effect and ±100 for the full control effect. To be noted: outcome: dose series up to 57.1 µM unless noted.
Assay [9] in a line: qHTS Assay for Identifying Gametocytocidal Compounds (AID 743244; active = well fitted curve in the direction sought with a large enough effect; an effect the other way counts as inactive or inconclusive; also: potency is read from the fitted curve at half-maximal effect). Particulars: P. falciparum 3D7 stage III-V gametocytes, alamarBlue, 72 h. The method in brief:
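Stage III-V P. falciparum 3D7 gametocytes, 20,000 per well, were exposed to compounds for 72 h at 37C, 5% CO2. AlamarBlue was then added for 24 h and viability was read as fluorescence at Ex 525/Em 598 nm.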

The nature of assay [10]: Confirmatory qHTS for VERO E6 Cytotoxicity Assay: Counterscreen for SARS-CoV-2 CPE Assay (AID 1508605). Also: nearly all actives have a fitted effect of over 60% in size. Also: potency is read from the fitted curve at half-maximal effect.
Assay [11] can be described thus: Confirmatory qHTS for activators (rescue) of SARS-CoV-2 Cytopathic Effect (CPE) (AID 1508606). Also: potency is read from the fitted curve at half-maximal effect; nearly all actives have a fitted effect of over 70% in size.

Results filed as inconclusive are left out. A structure can be active in one record and inactive in another. Activity calls are given as the source filed them. Unless noted, calls follow the shape of the full dose curve.

Sequence of Glutathione peroxidase 1 (Homo sapiens) (P07203 whole entry, looked up): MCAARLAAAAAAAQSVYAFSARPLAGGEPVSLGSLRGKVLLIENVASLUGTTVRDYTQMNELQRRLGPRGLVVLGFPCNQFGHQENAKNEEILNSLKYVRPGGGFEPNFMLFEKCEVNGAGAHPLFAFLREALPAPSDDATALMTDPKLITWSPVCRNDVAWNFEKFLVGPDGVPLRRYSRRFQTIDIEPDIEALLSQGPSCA

As for `COc1cc([C@@H]2c3cc4c(cc3[C@@H](O[C@@H]3O[C@@H]5CO[C@@H](C)O[C@H]5[C@H](O)[C@H]3O)[C@H]3COC(=O)[C@H]23)OCO4)cc(OC)c1OP(=O)(O)O`, the Potency result in assay [1] and in [3] was “inactive” in each case. Besides, the Potency is 0.541 µM (active) in assay [2], 3.55 µM (active) in assay [4] and 0.482 µM (active) in assay [5].

As for `CC1CCCC(O)CCCCCc2cc(O)cc(O)c2C(=O)O1` (stereo not drawn), the Potency entry in [1], in assay [6] and in [7] was “inactive” each time.

With `CC(C)N1CCN(c2ccc(OC[C@@H]3CO[C@@](Cn4cncn4)(c4ccc(Cl)cc4Cl)O3)cc2)CC1`, the Potency result in assay [8], in assay [6] and in assay [3] was “inactive” each time.

Take `CC1=CC(=C(c2ccc(N)cc2)c2ccc(N)cc2)C=CC1=N`: the figures for the Potency in [8], in assay [3] and in assay [4] were 7.08 µM (active), 8.91 µM (active) and 5.01 µM (active), respectively.

Take `C[C@H](Oc1cc(-c2cnn(C3CCNCC3)c2)cnc1N)c1c(Cl)ccc(F)c1Cl`: the Potency in assay [8] was 12.6 µM (active). The Potency entry in [6] and in assay [3] was “inactive” in each case.

Turning to `CC1(C)[C@@H](O[C@H]2O[C@H](C(=O)O)[C@@H](O)[C@H](O)[C@H]2O[C@@H]2O[C@H](C(=O)O)[C@@H](O)[C@H](O)[C@H]2O)CC[C@]2(C)[C@H]3C(=O)C=C4[C@@H]5C[C@@](C)(C(=O)O)CC[C@]5(C)CC[C@@]4(C)[C@]3(C)CC[C@@H]12`, the Potency entry in assay [8], in [6] and in assay [3] was “inactive” in each case.

Consider `FC(F)(F)C(F)(F)C(F)(F)C(F)(F)C(F)(F)F`, for which, in assay [8], the Potency entry was “inactive”.

As for `C/C(=C(\CCOC(=O)c1ccccc1)SS/C(CCOC(=O)c1ccccc1)=C(/C)N(C=O)Cc1cnc(C)nc1N)N(C=O)Cc1cnc(C)nc1N`, the Potency result in [8] and in assay [3] was “inactive” throughout.

In the case of `CC(Cc1ccc(O)c(O)c1)C(C)Cc1ccc(O)c(O)c1` (stereo not drawn), the Potency result in assay [1] and in assay [6] was “inactive” in each case. For the same compound, in assay [5], the Potency was 27.1 µM (active).

For `CCCCC(=O)OCC(=O)[C@]1(O)Cc2c(O)c3c(c(O)c2[C@@H](O[C@H]2C[C@H](NC(=O)C(F)(F)F)[C@H](O)[C@H](C)O2)C1)C(=O)c1c(OC)cccc1C3=O`, the Potency in assay [9] is 7.08 µM (active); in [8] it was 14.1 µM (active); in assay [2], 0.857 µM (active); in [4] it was 1 µM (active); in assay [5], 0.961 µM (active). The Potency entry in assay [6] was “inactive”. Further, the activity change, negative = inhibition in assay [4] was -97.5%.

Consider `COc1ccc2c(c1)N(C[C@H](C)CN(C)C)c1ccccc1S2`, for which the Potency result in [6], in [10] and in assay [3] was “inactive” each time. Besides, the Potency in assay [11] was 10 µM (active); in [4], 11.2 µM (active).

As for `C[C@](C#N)(COc1cc(C#N)ccc1C(F)(F)F)NC(=O)c1ccc(SC(F)(F)F)cc1`, in assay [6], the Potency entry is “inactive”.

On to `O=C(/C=C/c1ccccc1)NC(NC(=S)Nc1cccc2cccnc12)C(Cl)(Cl)Cl` (stereo not drawn), for which, in assay [10], the Potency result is “inactive”.

As to `O=C1NC(=O)c2cc(Nc3ccc(F)cc3)c(Nc3ccc(F)cc3)cc21`, the Potency in [10] was 11.2 µM (active).

For `O=C(OC[C@H]1O[C@@H](OC(=O)c2cc(O)c(O)c(OC(=O)c3cc(O)c(O)c(O)c3)c2)[C@H](OC(=O)c2cc(O)c(O)c(OC(=O)c3cc(O)c(O)c(O)c3)c2)[C@@H](OC(=O)c2cc(O)c(O)c(OC(=O)c3cc(O)c(O)c(O)c3)c2)[C@@H]1OC(=O)c1cc(O)c(O)c(OC(=O)c2cc(O)c(O)c(O)c2)c1)c1cc(O)c(O)c(OC(=O)c2cc(O)c(O)c(O)c2)c1`, in [6], the Potency entry was “inactive”.

Turning to `Cc1[nH]c(/C=C2\C(=O)Nc3ccc(F)cc32)c(C)c1C(=O)NCCN1CCCC1`, the Potency result in assay [6] and in assay [3] was “inactive” in each case. Also, the activity change, negative = inhibition in assay [4] is -9.79% [at 27.1 µM].

As for `NC(=O)c1cccc2cn(-c3ccc(C4CCCNC4)cc3)nc12` (stereo not drawn), in assay [8], the Potency is 25.1 µM (active). In assay [6], the Potency result is “inactive”.

On to `CCSc1ccc2c(c1)N(CCCN1CCN(C)CC1)c1ccccc1S2`, for which the Potency result in assay [6] is “inactive”.

Take `Clc1cc(Cl)c(OCC#CI)cc1Cl`: the Potency entry in assay [8] was “inactive”.

On to `CCC1OC(=O)C(C)C(OC2CC(C)(OC)C(O)C(C)O2)C(C)C(OC2OC(C)CC(N(C)C)C2O)C(C)(O)CC(C)C2NC(COCCOC)OC(C2C)C1(C)O` (stereo not drawn), for which the Potency result in assay [8], in assay [6] and in [3] was “inactive” throughout.

As for `O=C(CCCN1CCC(n2c(=S)[nH]c3ccccc32)CC1)c1ccc(F)cc1`, the Potency entry in [6] is “inactive”.

Take `Clc1ccc(CCCOCCCN2CCCCC2)cc1`: the Potency result in assay [6] and in assay [3] was “inactive” each time.

Consider `Cc1cc(/C=C/c2ccc3cc(N(C)C)ccc3[n+]2C)c(C)n1-c1ccccc1`, for which the figures for the Potency in assay [8] and in [4] were 5.01 µM (active) and 1.78 µM (active), respectively.

As for `CC(C)[C@H]1C(=O)N[C@@H](CCCN=C(N)N)C(=O)NCC(=O)N[C@@H](CC(=O)O)C(=O)N[C@H](Cc2ccccc2)C(=O)N1C`, the Potency result in [1] and in [6] was “inactive” in each case. Also, the activity change, negative = inhibition in assay [4] was -11.5% [at 27.1 µM].

With `COc1cc(N2CCC(N3CCN(C)CC3)CC2)ccc1Nc1ncc(Cl)c(Nc2ccccc2P(C)(C)=O)n1`, the Potency result in [6] and in [5] was “inactive” in each case. The figures for the Potency in assay [2] and in [4] were 4.82 µM (active) and 8.91 µM (active), respectively.

Take `CC[C@@H](C(=O)O)[C@@H]1O[C@@H]([C@@H](C)[C@H](O)[C@H](C)C(=O)[C@H](CC)[C@H]2O[C@]3(C=C[C@@H](O)[C@]4(CC[C@@](C)([C@H]5CC[C@](O)(CC)[C@H](C)O5)O4)O3)[C@H](C)C[C@@H]2C)[C@@H](C)C[C@@H]1C`: the Potency in assay [9] was 0.316 µM (active); in [8], 0.355 µM (active). Besides, in assay [6], the Potency entry is “inactive”.

For the compound `CC(C)(C)c1ccc(C(=O)Nc2cc(Cl)c(Br)cc2C(=O)O)cc1`, the Potency in assay [10] was 10 µM (active).

As for `CC(=O)Oc1cc(C)c(OC(C)=O)c2ccccc12`, the Potency result in assay [6] is “inactive”. Further, the Potency in assay [4] was 31.6 µM (active).

`CCCCC(=O)O[C@H]1CC[C@H]2[C@@H]3CCc4cc(O)ccc4[C@H]3CC[C@]12C`: the Potency entry in assay [1] and in assay [6] was “inactive” throughout. Besides, the activity change, negative = inhibition in assay [4] was -64.3%.

Turning to `CCN(CC)CCN(Cc1ccc(-c2ccc(C(F)(F)F)cc2)cc1)C(=O)Cn1c(SCc2ccc(F)cc2)nc(=O)c2c1CCC2`, the Potency in assay [10] was 10 µM (active).

As to `CCCCCCOc1ccc(C(=N)N(CCCC)CCCC)c2ccccc12`, the figures for the Potency in assay [6] and in assay [10] were 14.1 µM (active) and 10 µM (active), respectively.

Turning to `CCCN1C[C@@H](NS(=O)(=O)N(CC)CC)C[C@@H]2Cc3c(O)cccc3C[C@H]21`, the Potency entry in assay [6] is “inactive”.

Turning to `C=CC(=O)Nc1cc(Nc2nccc(-c3cn(C)c4ccccc34)n2)c(OC)cc1N(C)CCN(C)C`, the Potency is 31.6 µM (active) in assay [8] and 28.2 µM (active) in assay [3].

Take `NC(=O)c1cnc(N[C@@H]2CCCC[C@@H]2N)nc1Nc1cccc(-n2nccn2)c1`: the Potency entry in [10] was “inactive”.

As for `CCN1/C(=C/C=C/C=C/c2sc3ccccc3[n+]2CC)Sc2ccccc21`, the Potency in assay [8] was 11.2 µM (active).

As for `CCCCCCCCCCCCCC[n+]1ccc(C)cc1`, the Potency result in [1] was “inactive”. The Potency in [3] is 5.62 µM (active).

Take `CCc1ccccc1OC[C@@H](O)CN[C@H]1CCCc2ccccc21`: the Potency entry in assay [10] is “inactive”.

As for `COc1ccc2sc(NC(c3ccc(OC(F)F)cc3)c3ccc4cccnc4c3O)nc2c1` (stereo not drawn), the Potency in assay [10] is 0.708 µM (active).

Take `CS(=O)(=O)NCC1CCC(Nc2nc3c(s2)CCSc2ccccc2-3)CC1` (stereo not drawn): the Potency entry in assay [10] is “inactive”.

For the compound `COc1cc2nc(N3CCCCC3)nc(NC3CCN(C)CC3)c2cc1OC`, the figures for the Potency in [10] and in assay [11] were 10 µM (active) and 3.55 µM (active), respectively.
